IEC-6 tox-1 = cytotoxicity in IEC-6 intestinal epithelial cells, primary screen, cytotoxicity control for KLF5 inhibitor project, cell-based, luminescence. IEC-6 cytotoxicity, luminescence viability. inhibition, % at 5 µM. hit rate 0.78% among 290,000; in the data active means inhibition above about 22%
Ba/F3 V617F tox = reduced viability of JAK2V617F-dependent Ba/F3 cells, primary screen, JAK2V617F inhibitor project, cell-based, Ba/F3 EpoR-JAK2V617F, luminescence. ATP luminescence. inhibition, % at 5.6 µM. hit rate 1.1% among 220,000;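 active means inhibition above the campaign mean plus 3 SD over all tested compounds, cut at about 24% in these data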;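 further: cytokine-independent growth of Ba/F3 cells driven by EpoR plus mutant JAK2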
APP transl inh = inhibitors of APP translation via 5'UTR reporter, primary screen, APP 5'UTR luciferase, SH-SY5Y cells | SH-SY5Y APP 5'UTR-luciferase reporter, luminescence | inhibition, % at 2 µM | hit rate 0.82% among 190,000 | AID 1285, 2008;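 active means inhibition above a set limit, derived from the sample mean plus 3 SD, cut at about 45% in these data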
KLF5 inh = KLF5 expression inhibitors, primary screen, DLD-1 cells, luminescence; DLD-1 KLF5 promoter-luciferase reporter; inhibition, % at 5 µM; hit rate 0.23% among 290,000;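 active means inhibition above a per-plate limit of that plate's mean compound inhibition plus 3 SD, cut at about 60% in these data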;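 further: higher means less KLF5 promoter-driven luciferase light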
BaF3 parental = parental Ba/F3 cell viability inhibition, counter-screen for JAK2V617F inhibitor project, murine pro-B, CellTiter-Glo luminescence | AID 1486, 2009 | inhibition, % at 5.6 µM | hit rate 1.1% among 220,000 | CellTiter-Glo ATP luminescence;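 active means inhibition above a per-campaign cutoff, the mean inhibition of all tested compounds plus 3 SD, cut at about 27% in these data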
aSyn 5UTR inh = MLPCN primary screen, SNCA 5' untranslated region | alpha-synuclein 5'UTR reporter, inhibitor activity | inhibition, % (tested at 7.5 µM) | hit rate 0.82% among 300,000 | AID 1813, 2009; in the data active means inhibition above about 60%;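 further: H4 neuroglioblastoma cells stably carrying SNCA 5'UTR luciferase fusion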
KLF5 confirm = KLF5 expression inhibitors, confirmation, DLD-1 cells, luminescence; shares compounds with KLF5 inh; DLD-1 KLF5 promoter firefly luciferase reporter; inhibition, % at 4 µM; hit rate 79% among 610;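 active means inhibition above a set limit taken from the earlier primary screen, cut at about 63% in these data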
IEC-6 tox-2 = cytotoxicity in rat IEC-6 cells, cytotoxicity control for KLF5 inhibitor project, cell-based, luminescence, triplicate; inhibition, % at 4 µM; IEC-6 rat intestinal cells, viability luminescence; hit rate 56% among 610; shares compounds with KLF5 inh; in the data active means inhibition above about 23%;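 further: cells exposed to compounds for 48 hours before viability read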
Numbers stand for hits; - = inactive; . = not tested or not shown. Shown are actives, neighbours in structure and some others; about 2.2% of the full set was active somewhere.

SMILES | IEC-6 tox-1 | Ba/F3 V617F tox | APP transl inh | KLF5 inh | BaF3 parental | aSyn 5UTR inh | KLF5 confirm | IEC-6 tox-2
CCCC1=Nc2cc(C(=O)NCCCOC(C)C)ccc2Sc2ccccc21 | - | - | - | 62 | - | - | - | -
C#Cc1ccc([C@@H]2C=C(C(=O)N3CCN(Cc4ccccc4)CC3)O[C@H](OCCCCO)C2)cc1 | - | 93.9 | - | 66.0 | 87.5 | 98.8 | 72.9 | -
CC(=O)c1ccc(Oc2ccc(C(C)=O)cc2)cc1 | - | - | - | - | - | - | . | .
COc1ccc(-n2ncc3c(N4CCCCC4)ncnc32)cc1 | - | - | - | 65.3 | - | 101.2 | 88.3 | -
OC(COCCOc1ccc(Br)cc1)CN1CCN(Cc2ccccc2)CC1 (configuration not stated) | - | - | - | - | - | - | . | .
O=C(O)c1cccc(N/N=C/c2ccc(OC(F)(F)F)cc2)c1 | - | . | . | 71.2 | . | 64.3 | 67.1 | -
O=C(Nc1ncc([N+](=O)[O-])s1)c1ccc2c(c1)OCO2 | - | . | . | 76 | . | 103 | - | 36
O=C(NCCC1CCCCN1S(=O)(=O)c1ccc(F)cc1)C(=O)NCc1cccnc1 (configuration not stated) | . | . | . | . | . | - | . | .
CC(=O)CSc1ccc(-c2nc3cc(C)c(C)cc3[nH]2)cn1 | - | - | - | 64.1 | - | 120.6 | 72.7 | -
COc1ccc(-c2cc(C3CCN(c4cc(Cl)nc(N)n4)CC3)[nH]n2)cc1 | - | - | - | - | - | - | . | .
O=C(CCn1c(=O)sc2ccccc21)NC1CCCCC1 | - | . | . | - | . | - | . | .
CC(C)(C)c1ccc(C(=O)NCCOc2ccccc2F)cc1 | - | . | . | 65 | . | 77 | - | -
COc1ccc(Cc2nc3ccc(C(=O)N(C)C(C)c4ccon4)cc3o2)cc1 (configuration not stated) | - | . | . | - | . | - | . | .
CC(C)(C)C(=O)Nc1ccc(C(=O)NCc2cccnc2)cc1 | - | - | - | - | - | - | . | .
O=C(c1cc(-c2ccccc2Cl)on1)N1CCCC1 | - | . | . | 74.3 | . | - | 65.3 | -
Cc1ccc2nc3c(cc2c1)CN(Cc1ccco1)C(=NCC1CCCO1)S3 (configuration not stated) | - | - | - | - | - | - | . | .
O=C(NCCc1ccccc1)c1ccc2c(c1)OCO2 | - | . | . | 62.7 | . | 90.9 | - | -
O=C1CCCCN1CCCC(=O)N1CCCC(Nc2ccc(F)c(F)c2)C1 (configuration not stated) | - | . | . | - | . | - | . | .
COc1cc(CN2CCCC(C(=O)N3CCc4ccccc4C3)C2)cc(OC)c1OC (configuration not stated) | - | . | . | - | . | - | . | .
Cc1nn(S(=O)(=O)c2ccccc2)c(C)c1S(=O)(=O)N1CCOCC1 | - | . | . | - | . | - | . | .
O=C(COc1ncnc2ccccc12)Nc1cc([N+](=O)[O-])ccc1F | - | - | . | - | - | - | . | .
COc1ccc(-c2nc(-c3ccccn3)no2)cc1 | 28 | 34 | 46 | 110 | 35 | 107 | 103 | 45
CC(=O)Oc1ccc2oc(=O)c3c(c2c1)CCCN3C(=O)CN1CCN(c2ncccn2)CC1 | - | - | - | - | - | - | . | .
CN=c1scc(-c2cccs2)n1/N=C/c1ccccc1O | - | - | 53.1 | 108.1 | - | 103.3 | 94.9 | -
COc1cc(/C=N/NS(=O)(=O)c2ccc(C)cc2)ccc1OCc1ccc(C(=O)O)cc1 | - | - | - | 77.5 | - | 84.2 | - | -
SMILES | IEC-6 tox-1 | Ba/F3 V617F tox | APP transl inh | KLF5 inh | BaF3 parental | aSyn 5UTR inh | KLF5 confirm | IEC-6 tox-2
Cc1ccc(F)cc1CNC(=O)C1CCC(=O)N(CCCN2CCCC2=O)C1 (configuration not stated) | - | . | . | - | . | - | . | .
Cc1conc1NC(c1cccs1)c1ccc2cccnc2c1O (configuration not stated) | - | 97 | - | 70 | 83 | 66 | - | -
O=C(CN1C(=O)c2ccccc2S1(=O)=O)c1ccc(Cl)cc1Cl | - | . | . | 83.7 | . | 77.7 | 83.3 | -
O=C(CCN1C(=O)c2ccccc2S1(=O)=O)Nc1cc(Cl)ccc1Cl | . | . | . | . | . | - | . | .
CC(C)CC(=O)NC(c1cccs1)c1ccc2cccnc2c1O (configuration not stated) | - | 65 | 82 | 77 | 75 | 74 | 86 | 50
CC(C)(C)C(=O)Nc1cc2nn(-c3ccccc3)nc2cc1Cl | - | - | - | 83 | - | . | 93 | -
COC(=O)c1ccc(C#Cc2ccccc2)o1 | - | - | . | - | - | - | . | .
O=C(CCC(=O)N1CCOCC1)NCCc1ccc(Cl)cc1Cl | - | . | . | - | . | - | . | .
Cc1c(F)cccc1NS(=O)(=O)c1ccc2c(c1)c(C)cc(=O)n2C | - | . | . | - | . | - | . | .
CCC(=O)NC(c1cccs1)c1ccc2cccnc2c1O (configuration not stated) | 28 | 77 | 85 | 78 | 59 | 80 | 91 | 81
Cc1ccc(C(=O)Nc2nc3ccccc3[nH]2)cc1 | - | . | . | 85.6 | . | 68.1 | 66.0 | -
CCCCNC(=O)CCc1nc2cccnc2n1Cc1ccccc1 | - | . | . | - | . | - | . | .
COc1ccccc1NC(=O)CC(=O)CSc1nnc(-c2ccc(C)cc2)n1-c1ccccc1 | - | - | - | - | - | - | . | .
Cc1cc(C(=O)Nc2cccc(C(=O)O)c2)c(C)o1 | - | - | - | - | - | - | . | .
CN(CCOc1ccc(Br)cc1)C(=O)CNC(=O)c1ccc2ccccc2c1 | - | . | . | - | . | - | . | .
CC(C)(C)c1ccc(-c2noc(CCC(=O)NCC3CCCO3)n2)cc1 (configuration not stated) | - | - | 59.7 | 73.6 | - | 104.2 | 67.3 | -
Cc1nn(C(C)(C)C)c(C)c1/C=N/OC(=O)Nc1ccc(Cl)cc1 | - | - | . | 97.6 | - | 94.2 | 105.4 | -
O=C(CN1C(=O)c2ccccc2S1(=O)=O)c1ccc2c(c1)OCCCO2 | - | - | . | 101.1 | - | 114.4 | 108.5 | -
CC(C)(C)c1ccc(-c2noc(CCC(=O)Nc3cccnc3)n2)cc1 | - | . | . | 77.5 | . | 76.9 | 87.1 | -
CCOP(=O)(OCC)C(NC(=O)c1cccs1)c1ccccc1 (configuration not stated) | - | . | . | - | . | - | . | .
CC(=O)N(Cc1ccc(F)cc1)C1=C(NCCc2ccccc2)C(=O)c2ccccc2C1=O | 54 | - | - | 79 | - | 70 | - | -
c1cc2c(cc1C1=NNC(=NC3CC3)SC1)OCCO2 | - | - | 51 | 79 | - | 111 | 102 | 30
S=C(Sc1ccc(Cl)cc1)Sc1ccc(Cl)cc1 | - | - | . | - | - | - | . | .
CC(C)(C)c1ccc(C(=O)Nc2sc3c(c2C(=O)O)CCC3)cc1 | - | - | - | 78 | - | 95 | 75 | -
O=C(Nc1sc2c(c1C(=O)O)CCCC2)c1ccc(F)cc1 | - | . | . | - | . | - | . | .
CCN(CC)S(=O)(=O)c1ccc(C)c(C)c1 | - | - | - | - | - | - | . | .
CC1CCN(c2ccc(-c3cccc(NC(=O)C(F)(F)F)c3)nn2)CC1 | - | . | . | 83.7 | . | 102.8 | 88.1 | 22.8
O=C(Cc1ccc(Cl)cc1)NCCc1ccc(F)cc1 | . | . | . | . | . | - | . | .

From PubChem BioAssay
